Results reported in PubChem BioAssay (NCI).
The panel holds about 83,000 compounds, 20% with a hit somewhere; the sample as a whole holds those more often.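 Note: values are percent growth. 100 is the growth of untreated cells, values between 100 and 0 indicate rising inhibition; between -100 and 0 indicates cell death.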 Activity calls are given as the source filed them. The calls were made as follows: active = growth percent below 10; inactive = the rest.

How the values were obtained:
Assay in all cases: NCI-60 one-dose screen, 48 h (100 = growth as untreated, 0 = no growth, -100 = all killed)
Settings in all cases: 10 µM
T-47D breast = tested on: T-47D breast
BT-549 breast = tested on: BT-549 breast
MDA-MB-435 melanoma = tested on: MDA-MB-435 melanoma
SW-620 colon = tested on: SW-620 colon
MCF7 breast = tested on: MCF7 breast
HCT-116 colon = tested on: HCT-116 colon
HCC-2998 colon = tested on: HCC-2998 colon
KM12 colon = tested on: KM12 colon

Measured: growth

Nc1c(C(=O)NC2CCCCC2)sc2nc3c(cc12)C(=O)CCC3
inactive: T-47D breast 94.2% | BT-549 breast 95.4% | MDA-MB-435 melanoma 54.7% | SW-620 colon 98.8% | MCF7 breast 83.2% | HCT-116 colon 102% | HCC-2998 colon 121% | KM12 colon 91.8%

O=C(Cn1ccc(=O)[nH]c1=O)c1ccc([N+](=O)[O-])o1
inactive: T-47D breast 80.4% | BT-549 breast 99.4% | MDA-MB-435 melanoma 97.1% | SW-620 colon 102% | MCF7 breast 38.2% | HCT-116 colon 88.7% | HCC-2998 colon 111% | KM12 colon 83.9%

CCc1c(C(=O)NCc2c(O)ccc3cccc(O)c23)[nH]c(C)c1C(C)=O
active: T-47D breast 9.15%
inactive: BT-549 breast 34.5% | MDA-MB-435 melanoma 35.1% | SW-620 colon 68.7% | MCF7 breast 11.6% | HCT-116 colon 42.3% | HCC-2998 colon 47.9% | KM12 colon 31.2%

CCOC(=O)[C@@H](Cc1ccccc1)NC(=O)c1[nH]c2ccc(Cl)cc2c(=O)c1C
inactive: T-47D breast 87.1% | BT-549 breast 108% | MDA-MB-435 melanoma 103% | SW-620 colon 96.3% | MCF7 breast 96.8% | HCT-116 colon 65.2% | HCC-2998 colon 87.6% | KM12 colon 97%

Cc1ccc(S(=O)(=O)Oc2ccccc2-c2ccccc2)cc1
active: MDA-MB-435 melanoma -41.5%
inactive: T-47D breast 37.1% | BT-549 breast 44.3% | SW-620 colon 20.8% | MCF7 breast 15.9% | HCT-116 colon 14.6% | HCC-2998 colon 46.3% | KM12 colon 15.6%

COc1ccc(CCc2nc3cc(-c4c(C)noc4C)ccc3n2CCN2CCOCC2)cc1
inactive: T-47D breast 28.2% | BT-549 breast 81.4% | MDA-MB-435 melanoma 26.1% | SW-620 colon 26.6% | MCF7 breast 34.5% | HCT-116 colon 31.1% | HCC-2998 colon 47.3% | KM12 colon 33.6%

O=C(O)c1ccc(CNc2ccc(C(=O)CCl)cc2)cc1
inactive: T-47D breast 58.1% | BT-549 breast 96.4% | MDA-MB-435 melanoma 87.7% | SW-620 colon 93.4% | MCF7 breast 32.4% | HCT-116 colon 80.8% | HCC-2998 colon 127% | KM12 colon 101%

COc1ccc(/C(CS(=O)(=O)c2ccccc2)=N\O)cc1
inactive: T-47D breast 93.4% | BT-549 breast 102% | MDA-MB-435 melanoma 94.1% | SW-620 colon 111% | MCF7 breast 94.6% | HCT-116 colon 125% | HCC-2998 colon 112% | KM12 colon 123%

O=S(=O)(NCCO)c1ccc(OCCOc2ccc(S(=O)(=O)NCCO)cc2)cc1
inactive: T-47D breast 84.5% | BT-549 breast 95.7% | MDA-MB-435 melanoma 104% | SW-620 colon 101% | MCF7 breast 96% | HCT-116 colon 102% | KM12 colon 104%
active: HCC-2998 colon 9.56%

COc1ccc(/C=C(\c2cc(OC)c(OC)c(OC)c2)c2nnc(-c3cccs3)o2)cc1
inactive: T-47D breast 78.7% | BT-549 breast 84.4% | MDA-MB-435 melanoma 65.9% | SW-620 colon 89.1% | MCF7 breast 72.4% | HCT-116 colon 66.4% | HCC-2998 colon 89.2% | KM12 colon 90%

C=C1C(=O)O[C@H]2[C@H]1CC/C(COC(=O)OCCCCCOC(=O)OC/C1=C/CC[C@@]3(C)O[C@H]3[C@H]3OC(=O)C(=C)[C@@H]3CC1)=C\CC[C@@]1(C)O[C@@H]21
active: T-47D breast -45% | BT-549 breast -72.7% | MDA-MB-435 melanoma -13% | SW-620 colon -54.3% | MCF7 breast -75.8% | HCT-116 colon -95.9% | HCC-2998 colon -60.8% | KM12 colon 5.59%

O=C(NC1CCCC1)c1ccc(N2CCC(NCc3cccc(C(F)(F)F)c3)CC2)cc1
inactive: T-47D breast 83.2% | BT-549 breast 89.3% | MDA-MB-435 melanoma 105% | SW-620 colon 97% | MCF7 breast 95.8% | HCT-116 colon 86.5% | HCC-2998 colon 41.2% | KM12 colon 84.5%

Cc1cc(C)c2nc(C)c(C)[n+]([O-])c2c1
inactive: T-47D breast 94.9% | BT-549 breast 106% | MDA-MB-435 melanoma 111% | SW-620 colon 114% | MCF7 breast 95.6% | HCT-116 colon 97.3% | HCC-2998 colon 97.9% | KM12 colon 106%

CCCCCCCCCCCCc1ccc(C(=O)/C=C/C(=O)O)cc1
active: SW-620 colon -23.1% | MCF7 breast -5.2% | HCT-116 colon -61.3%
inactive: T-47D breast 11.6% | BT-549 breast 45% | MDA-MB-435 melanoma 109% | HCC-2998 colon 76.2% | KM12 colon 97.7%

CC[C@@]1(C(N)=O)CC2C=CC1C2 (some centres undefined)
inactive: T-47D breast 103% | BT-549 breast 104% | MDA-MB-435 melanoma 106% | SW-620 colon 113% | MCF7 breast 99.5% | HCT-116 colon 104% | HCC-2998 colon 108% | KM12 colon 119%

CC(Oc1ccc(Cl)cc1)c1ccccc1 (centres undefined)
inactive: T-47D breast 95.7% | BT-549 breast 114% | MDA-MB-435 melanoma 101% | SW-620 colon 96.4% | MCF7 breast 102% | HCT-116 colon 98.9% | HCC-2998 colon 115% | KM12 colon 103%

O=C(Nc1cccc([N+](=O)[O-])c1)NN1CCCCCC1
inactive: T-47D breast 81.7% | BT-549 breast 107% | MDA-MB-435 melanoma 102% | SW-620 colon 95.9% | MCF7 breast 100% | HCT-116 colon 94.3% | HCC-2998 colon 94.8% | KM12 colon 98.7%

O=C(O)CN1C(=O)C=CC1=O
inactive: T-47D breast 101% | BT-549 breast 114% | MDA-MB-435 melanoma 106% | SW-620 colon 107% | MCF7 breast 102% | HCT-116 colon 107% | HCC-2998 colon 107% | KM12 colon 102%

COc1cc(CSc2nc3ccc(C)cc3c(=O)n2-c2ccccc2)cc(OC)c1OC
active: MDA-MB-435 melanoma -20%
inactive: T-47D breast 28.2% | BT-549 breast 19.6% | SW-620 colon 29.7% | MCF7 breast 19.9% | HCT-116 colon 26.6% | HCC-2998 colon 49.7% | KM12 colon 25.3%

N/C(=N\O)c1cn(C2OC(CO)C(O)C2O)c2ncnc(N)c12 (centres undefined)
inactive: BT-549 breast 14%
active: T-47D breast -7.04% | MDA-MB-435 melanoma -73.1% | SW-620 colon -12.1% | MCF7 breast -29.9% | HCT-116 colon 9.85% | HCC-2998 colon -23.1% | KM12 colon -24.2%

N#CN1CC[C@H](C(=O)Nc2ncc(-c3ccncc3)s2)C1
active: T-47D breast -23.4% | BT-549 breast -14.7% | MDA-MB-435 melanoma 6.91% | SW-620 colon 7.08% | MCF7 breast 2.99% | HCT-116 colon 1.83% | HCC-2998 colon 4.61% | KM12 colon -1.2%

Oc1cc(O)c(Br)cc1Br
inactive: T-47D breast 90.2% | BT-549 breast 93.8% | MDA-MB-435 melanoma 101% | SW-620 colon 105% | MCF7 breast 91.3% | HCT-116 colon 97.3% | HCC-2998 colon 94.6% | KM12 colon 101%

O=C1/C(=C/c2ccc(O)cc2O)N=C2SCCCN12
inactive: T-47D breast 85% | BT-549 breast 96.9% | MDA-MB-435 melanoma 99.2% | SW-620 colon 107% | MCF7 breast 108% | HCT-116 colon 99.5% | HCC-2998 colon 119% | KM12 colon 91.3%

FC(F)(F)c1ccc(-c2ncc(-c3ccc(C(F)(F)F)cc3)c(NCc3cc(C(F)(F)F)cc(C(F)(F)F)c3)n2)cc1
inactive: T-47D breast 28.1% | BT-549 breast 79.4% | MDA-MB-435 melanoma 68.3% | SW-620 colon 59.7% | MCF7 breast 54.9% | HCT-116 colon 24.4% | HCC-2998 colon 77.2% | KM12 colon 44.7%

COc1ccc(/C=C2\SC(=S)N(CCCN3CCOCC3)C2=O)c(OC)c1
inactive: T-47D breast 71.2% | BT-549 breast 96.1% | MDA-MB-435 melanoma 101% | SW-620 colon 105% | MCF7 breast 76% | HCT-116 colon 92.2% | HCC-2998 colon 109% | KM12 colon 97.2%

O=C(O)CCCN1C(=O)NC2(C1=O)c1ccccc1-c1ccccc12
inactive: T-47D breast 89.4% | BT-549 breast 96.7% | MDA-MB-435 melanoma 103% | SW-620 colon 104% | MCF7 breast 97.3% | HCT-116 colon 95.6% | HCC-2998 colon 101% | KM12 colon 102%

COc1cc(-c2nc(-c3nnc(-c4cccnc4)o3)c3ccccn23)cc(OC)c1OC
inactive: T-47D breast 100% | BT-549 breast 97.7% | MDA-MB-435 melanoma 99.2% | SW-620 colon 92.8% | MCF7 breast 107% | HCT-116 colon 96.8% | HCC-2998 colon 99.9% | KM12 colon 100%

CC(=O)Oc1c(C)c(C)c2c(c1C)CCC(C)(CC(=O)OCCCCCCCCCCC[P+](c1ccccc1)(c1ccccc1)c1ccccc1)O2 (centres undefined)
active: T-47D breast -64.1% | BT-549 breast -91.4% | MDA-MB-435 melanoma -89.2% | SW-620 colon -68.2% | MCF7 breast -87.2% | HCT-116 colon -95.6% | HCC-2998 colon -61% | KM12 colon -71.3%

Nc1ncncc1-c1ccc(F)cc1
inactive: T-47D breast 96.7% | BT-549 breast 111% | MDA-MB-435 melanoma 102% | SW-620 colon 114% | MCF7 breast 110% | HCT-116 colon 108% | HCC-2998 colon 109% | KM12 colon 110%

COc1ccc(Cn2cc3c(c2-c2cc(OC)c(OC)c(OC)c2)CCc2cnoc2-3)cc1[N+](=O)[O-]
inactive: T-47D breast 40% | BT-549 breast 51.9% | SW-620 colon 26.6% | MCF7 breast 26.6% | HCT-116 colon 19.4% | HCC-2998 colon 18% | KM12 colon 24.7%
active: MDA-MB-435 melanoma -53.9%

O=S(=O)(NCl)c1ccccc1
inactive: T-47D breast 92% | BT-549 breast 102% | MDA-MB-435 melanoma 98.9% | SW-620 colon 107% | MCF7 breast 85.5% | HCT-116 colon 101% | HCC-2998 colon 97.3% | KM12 colon 102%

COc1cccc(C(=O)N(c2ccc(F)c(F)c2)C(C(=O)NC(C)(C)C)c2cc3c(C)cc(C)cc3nc2Cl)c1 (centres undefined)
inactive: T-47D breast 46.6% | BT-549 breast 90.7% | MDA-MB-435 melanoma 63.2% | SW-620 colon 78.6% | MCF7 breast 45.6% | HCT-116 colon 34.8% | HCC-2998 colon 88.3% | KM12 colon 60.2%

C=CCn1ccc(=O)nc1SC
inactive: T-47D breast 97.2% | BT-549 breast 105% | MDA-MB-435 melanoma 108% | SW-620 colon 103% | MCF7 breast 100% | HCT-116 colon 112% | HCC-2998 colon 103% | KM12 colon 104%
